Source: PubChem BioAssay (NCATS)
Several values for one entry are separate records, joined by “and”; a condition that tells them apart may be missing. Equal values may be shown once. Results filed as inconclusive are left out. Unmarked numbers belong to inactive results. Activity calls are given as the source filed them. Calls follow the shape of the dose curve; as a rule, active = well fitted inhibition curve with a large enough effect; inconclusive = small, poorly fitted or top-dose-only effect; inactive = flat fitted curve, though single readings scatter.

Experiment: Primary qHTS for inhibitors of nuclear receptor binding SET domain protein 2 (NSD2) in an isogenic RCH-ACV NSD2 p.E1099K mutant (9B) (AID 1645876); also: nearly all actives have a fitted effect of over 70% in size
Details: RCH-ACV (leukaemia line) NSD2 E1099K (9B) viability, CellTiter-Glo, 72 h; series mostly up to 44.9 µM; activity change, negative = viability loss: at the top concentration
% is scaled to controls: 0 for no effect and ±100 for the full control effect; potency is read from the fitted curve at half-maximal effect.

| SMILES | activity change, negative = viability loss | outcome | Potency |
| --- | --- | --- | --- |
| COc1cc(C)c(C(=O)O[C@H]2[C@@H](O)[C@H](n3ccc(=O)[nH]c3=O)O[C@@H]2CO)c(OC)c1 | -12.7% [at 17.3 µM] |  |  |
| C=C1CC2C3(C)C(OC(C)=O)CC(=O)OC(C)(C)C3C(O)C(OC(C)=O)C2(C)C2C(=O)OC(C)C(=O)C12C (stereo not given) | -15.7% [at 17.3 µM] |  |  |
| CC(C)C1=CC2=CCC3[C@](C)(CCC[C@@]3(C)C(=O)O)C2CC1=O (stereo not given in full) | 2.18% |  |  |
| CC1=CC2(O)/C=C/C(C)(O)CC(O)/C=C/C(=O)OC23C(=O)NC(CC(C)C)C3C1C (stereo not given) | -26.9% [at 17.3 µM] |  |  |
| Clc1ccc2c(c1)C1=NCCN1c1c(-c3noc(C4CC4)n3)ncn1-2 | -18.1% |  |  |
| CC1CCC2(O1)C(C)(C)CC(O[C@@H]1O[C@H](CO[C@@H]3OC[C@](O)(CO)[C@H]3O)[C@@H](O)[C@H](O)[C@H]1O)CC2(C)O (stereo not given in full) |  | inactive [at 17.3 µM] |  |
| O=c1ccn(C2OC(CO)C(O)C2O)c(=O)[nH]1 (stereo not given) | 1.49% |  |  |
| Cc1cc(O)cc(Oc2cc(C)c(C(=O)O)c(O)c2)c1 | 0.29% |  |  |
| CC(=O)C1CCC2(C)C3=C(CCC12C)C1(C)CCC(=O)C(C)(C)C1CC3 (stereo not given) | -9.88% |  |  |
| COC(=O)C1C(CC(C)=O)C=CC(O)C12Oc1cc(C)cc(O)c1C2=O (stereo not given) | -19.6% |  |  |
| CC(C)c1cc2c(c(O)c1O[C@@H]1O[C@H](CO)[C@@H](O)[C@H](O)[C@H]1O)CC1(O)CCC(O)C(C)(C)C1CC2 (stereo not given in full) | -4.24% [at 17.3 µM] |  |  |
| COc1cc(CC(COC2OC(CO)C(O)C(O)C2O)c2cc(/C=C/CO)cc(OC)c2O)ccc1O (stereo not given) |  | inactive [at 17.3 µM] |  |
| N#CCc1ccc(O)cc1O[C@@H]1O[C@H](CO)[C@@H](O)[C@H](O)[C@H]1O | -1.28% |  |  |
| COC(=O)C[C@@H]1C(C(=O)O)=CO[C@@H](O[C@@H]2O[C@H](CO)[C@@H](O)[C@H](O)[C@H]2O)/C1=C\COC(=O)/C=C\c1ccccc1 | -19.1% [at 17.3 µM] |  |  |
| COc1c(C(CC(C)C)OC(C)=O)ccc(Oc2c(O)cc(C)cc2/C=C/C(C)=O)c1C(=O)O (stereo not given) | -19.3% [at 17.3 µM] |  |  |
| C=C(C)[C@@H]1CC[C@](C)(O)[C@@H](OC(=O)c2ccccc2)C1 | -30.6% |  |  |
| CCCC1=CC2=C(CO1)C(=O)C(C)(OC(=O)c1c(C)cc(OC)cc1O)C(O)C2 (stereo not given) | -12.4% [at 17.3 µM] |  |  |
| CC(C)(OC1OC(CO)C(O)C(O)C1O)C1CCC(O)(CO)C2CC(O)C(C)(O)C2C1 (stereo not given) |  | inactive [at 17.3 µM] |  |
| CC1CCCC2OC2C(=O)c2c(O)cc(O)cc2CC(=O)O1 (stereo not given) | -20.5% |  |  |
| C=C(C(=O)O)C1CCC(C)C2CCC(=O)OC2(C)C1 (stereo not given) | -12% |  |  |

| SMILES | activity change, negative = viability loss | outcome | Potency |
| --- | --- | --- | --- |
| CC1(C)O[C@@]2(C)CC[C@@H]1C[C@@H]2OC1OC(CO)C(O)C(O)C1O (stereo not given in full) | -0.566% |  |  |
| C=CC1(C)CC(OC(=O)C(=C)C(O)COC(C)=O)C(C(=C)C(=O)OC)C(O)C1C(=C)CO (stereo not given) | -13.4% [at 17.3 µM] |  |  |
| C/C=C/C1=CC2=CC(=O)C(C)(O)C(OC(=O)c3c(C)cc(O)cc3O)C2CO1 (stereo not given) | -21.5% |  |  |
| CC1OC(OC2C(C)OC(OC3C(OC(=O)/C=C/c4ccc(O)cc4)C(CO)OC(OC4(COC(=O)/C=C/c5ccc(O)cc5)OC(CO)C(O)C4O)C3OC3OCC(O)(CO)C3O)C(O)C2O)C(O)C(O)C1O (stereo not given) | -6.92% [at 9.23 µM] |  |  |
| CC(=O)OC[C@]1(O)[C@H]2[C@H](OC(=O)CC(C)C)OC=C(CO[C@@H]3O[C@H](CO)[C@@H](O)[C@H](O)[C@H]3O)[C@H]2C[C@@H]1O | -18.3% [at 17.3 µM] |  |  |
| O=C(O)c1cc(O)c2cccc(O)c2c1O[C@@H]1O[C@H](CO)[C@@H](O)[C@H](O)[C@H]1O | -17.9% |  |  |
| CC/C=C\C[C@H]1C(=O)C=C[C@@H]1CCCCCCCC(=O)O | -17.6% |  |  |
| C=C(C)C(C)C1OC23CC4(CO2)C(CCC2C5(C)CCC(OC6OCC(O)C(OC7OC(CO)C(O)C(OC8OCC(O)C(O)C8O)C7O)C6OC6OC(CO)C(O)C6O)C(C)(C)C5CCC24C)C3C(C)(O)C1OC(C)=O (stereo not given) | -26.7% [at 9.23 µM] |  |  |
| CC1CCC2(C(=O)OC3OC(CO)C(O)C(O)C3O)CCC3(C)C(=CCC4C5(C)CC(O)C(O)C(C)(C(=O)O)C5CCC43C)C2C1(C)O (stereo not given) |  | inactive [at 17.3 µM] |  |
| CN1C(=O)c2ccccc2-n2c(nc3ccccc3c2=O)[C@@]12O[C@H]2c1ccccc1 | -8.15% |  |  |
| COc1c(C)c(OCC=C(C)C)cc2c1C(=O)NC2=O | 3.08% |  |  |
| C=CC(C)(C)O[C@@H]1O[C@H](CO[C@@H]2OC[C@](O)(CO)[C@H]2O)[C@@H](O)[C@H](O)[C@H]1O | -0.424% |  |  |
| CC(C)CNC(=O)/C=C/CCCCc1ccc2c(c1)OCO2 | -5.25% |  |  |
| C[C@@H]1O[C@@H](O[C@H]2[C@H](OC(C#N)c3ccc(O)cc3)O[C@H](CO)[C@@H](O)[C@@H]2O)[C@H](O)[C@H](O)[C@H]1O (stereo not given in full) | -2.67% [at 17.3 µM] |  |  |
| CC(=O)NC(C(=O)OC1CCC(C)(C)C2CC=C3C(=O)OCC3(O)C12C)C(C)C (stereo not given) | -28.3% [at 17.3 µM] |  |  |
| CC1=CC[C@]2(C(=O)O[C@@H]3O[C@H](CO[C@@H]4O[C@H](CO)[C@@H](O[C@@H]5O[C@@H](C)[C@H](O)[C@@H](O)[C@H]5O)[C@H](O)[C@H]4O)[C@@H](O)[C@H](O)[C@H]3O)CC[C@]3(C)C(CCC4[C@@]5(C)C[C@@H](O)[C@H](O)[C@@](C)(CO)C5CC[C@]43C)C2C1C (stereo not given in full) |  | inactive [at 9.23 µM] |  |
| CCc1nc(C(N)=O)c(Nc2ccc(N3CCC(N4CCN(C)CC4)CC3)c(OC)c2)nc1NC1CCOCC1 |  |  | 1.13 µM (active) and 2.63 µM (active) |
| CN1CC[C@@H](NC(=O)Nc2ccc(C#N)cc2)C[C@@H]1c1nc2ccccc2[nH]1 | -6.81% |  |  |
| CC(C)(O)c1ccc2c(c1)C(O)CC1C(C)(C(=O)O)CCCC21C (stereo not given) |  | inactive |  |
| CC1(C)CCC2(C(=O)OC3OC(COC4OC(CO)C(O)C(O)C4O)C(O)C(O)C3O)CCC3(C)C(=CCC4C5(C)CCC(O)C(C)(C(=O)O)C5CCC43C)C2C1O (stereo not given) | 0.116% [at 9.23 µM] |  |  |
